Rows were chosen to be rich in hits. Some 7.6% of all compounds tested hit in one or more screens of this group.
MCF10A rerep – A quantitative high throughput screen for small molecules that induce DNA re-replication in MCF 10a normal breast cells. MCF 10A DNA re-replication, Hoechst nuclear intensity, 48 h. Potency, µM (doses to about 46.1 µM), most hits filed as activators. 350,000 tested, 2.9% active; further: nearly all actives have a fitted effect of over 50% in size
KB-V1 MDR tox – qHTS assay for MDR1-selective chemotherapeutics: Primary screen using the drug-selected MDR subline cells KB-V1 | 400,000 tested, 3.4% active | KB-V1 MDR cells viability, CellTiter-Glo, 72 h | Potency, µM (highest dose often 46.1 µM), hits mostly cytotoxic; further: nearly all actives have a fitted effect of over 60% in size
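Cells of the MDR subline KB-V1 are plated, dosed with compound at multiple concentrations, and incubated 72 h at 37 degrees C; CellTiter-Glo is then added and luminescence read after 10 min.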
KCNH2 3.1 block – qHTS for Inhibitors of KCHN2 3.1: Mutant qHTS; U2OS KCNH2 3.1, thallium flux FluxOr; stronger effect = lower value; AID 720553, 2013; activity change, % (tested at about 1.8 µM); 340,000 tested, 0.95% active;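 active means maximum activity change below -70%; inconclusive means maximum activity change from -70% to -50%; inactive means maximum activity change above -50%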;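 further: thallium influx rate constant from kinetic fluorescence after stimulation buffer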
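We transduce U2OS cells with the mutant 3.1 virus, culture them overnight, load FluxOr with Red40 quencher for 45 min, then add stimulation buffer and read kinetically for 2 min to derive a normalized rate constant.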
hERG WT inh – qHTS for Inhibitors of KCHN2 3.1: Wildtype qHTS | 340,000 tested, 0.37% active | activity change, % at 1.84 µM | Voltage-gated inwardly rectifying potassium channel KCNH2 (Homo sapiens), Q12809 | U2OS, BacMam KCNH2, thallium flux FluxOr; stronger effect = lower value;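 active means maximum activity change below -70%; inconclusive means maximum activity change between -70% and -50%; inactive means maximum activity change above -50%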
Target sequence (Q12809 whole entry, looked up): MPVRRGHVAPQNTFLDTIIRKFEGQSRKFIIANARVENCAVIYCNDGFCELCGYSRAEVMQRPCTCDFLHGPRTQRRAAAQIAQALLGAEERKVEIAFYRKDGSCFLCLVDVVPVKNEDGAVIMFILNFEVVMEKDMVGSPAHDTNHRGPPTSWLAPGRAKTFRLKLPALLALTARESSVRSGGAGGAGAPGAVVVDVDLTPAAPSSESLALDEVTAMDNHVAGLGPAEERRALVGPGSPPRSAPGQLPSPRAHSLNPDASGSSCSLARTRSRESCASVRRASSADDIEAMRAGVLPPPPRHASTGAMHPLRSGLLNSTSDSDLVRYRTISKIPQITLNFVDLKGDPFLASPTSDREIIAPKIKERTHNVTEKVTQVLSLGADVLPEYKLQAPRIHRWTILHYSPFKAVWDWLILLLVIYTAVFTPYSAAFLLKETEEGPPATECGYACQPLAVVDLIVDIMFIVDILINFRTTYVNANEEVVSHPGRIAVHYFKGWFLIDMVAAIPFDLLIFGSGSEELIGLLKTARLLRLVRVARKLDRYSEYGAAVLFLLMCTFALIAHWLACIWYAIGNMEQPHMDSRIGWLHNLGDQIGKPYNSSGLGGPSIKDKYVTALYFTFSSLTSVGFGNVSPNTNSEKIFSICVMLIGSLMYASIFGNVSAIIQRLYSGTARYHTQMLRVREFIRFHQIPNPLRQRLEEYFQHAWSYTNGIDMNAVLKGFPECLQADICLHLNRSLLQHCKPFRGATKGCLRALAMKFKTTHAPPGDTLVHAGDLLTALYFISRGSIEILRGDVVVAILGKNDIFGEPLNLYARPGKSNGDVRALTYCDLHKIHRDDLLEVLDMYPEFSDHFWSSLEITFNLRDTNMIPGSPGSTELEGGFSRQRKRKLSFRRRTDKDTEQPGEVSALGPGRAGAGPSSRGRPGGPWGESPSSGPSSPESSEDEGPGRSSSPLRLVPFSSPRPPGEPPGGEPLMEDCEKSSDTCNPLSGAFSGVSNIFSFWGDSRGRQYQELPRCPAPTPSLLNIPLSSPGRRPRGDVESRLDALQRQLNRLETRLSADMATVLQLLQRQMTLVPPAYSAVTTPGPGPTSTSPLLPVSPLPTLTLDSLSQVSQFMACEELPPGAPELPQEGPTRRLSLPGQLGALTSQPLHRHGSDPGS
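U2OS cells were transduced with wild-type KCNH2 virus (2.03 x 10^8 / mL) for 4 h at room temperature, then cultured overnight at 37 C. Thallium flux was read with FluxOr dye. Rate constants were normalized to DMSO controls.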
KB-3-1 cytotox – qHTS assay for MDR1-selective chemotherapeutics: Primary screen using the parental adenocarcinoma cell KB-3-1; KB-3-1 viability, CellTiter-Glo ATP luminescence, 72 h; Potency, µM (highest dose often 46.1 µM), most hits filed as cytotoxic; 400,000 tested, 1.4% active; AID 1347075, 2019; further: nearly all actives have a fitted effect of over 60% in size
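KB-3-1 parental drug-naive adenocarcinoma cells in DMEM/10% FBS, incubated 72 h at 37 C with pin-transferred compounds across a concentration series. Viability by CellTiter-Glo luminescence; concentration-response curves fitted after normalization.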
SW480 rereplic – A quantitative high throughput screen for small molecules that induce DNA re-replication in SW480 colon adenocarcinoma cells; SW480 DNA re-replication, Hoechst DNA content imaging, 48 h; Potency, µM (doses to about 46.1 µM), usual class: activators; 340,000 tested, 1.8% active; AID 624297, 2012; further: nearly all actives have a fitted effect of over 55% in size
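Treated cells incubate 48 hr (37 C, 5% CO2), are stained 40 min with Hoechst, and nuclear fluorescence is enumerated; a rise in nuclei with high DNA signal marks re-replication.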
Numbers stand for hits; [ ] = dose if it differs, or a comment. Unless noted, the call rests on the fitted dose curve; in most records, active means well fitted curve in the direction sought with a large enough effect; inconclusive means small, poorly fitted or top-dose-only effect, or another doubt; inactive means no such curve, though single readings can be large; an effect the other way counts as inactive or inconclusive.

What do the screens show for `COC(=O)N/N=C\c1ccccc1OC/C=C/c1ccccc1`?
MCF10A rerep: inconclusive; KB-V1 MDR tox: inactive; KCNH2 3.1 block: inactive; hERG WT inh: inactive; KB-3-1 cytotox: inactive; SW480 rereplic: 16µM

What do the screens show for `CCCCOCCCNC(=O)c1ccc(OCC)cc1`?
MCF10A rerep: inactive; KB-V1 MDR tox: inactive; KCNH2 3.1 block: inactive; hERG WT inh: inactive; KB-3-1 cytotox: inactive; SW480 rereplic: inactive

What do the screens show for `Cc1ccc(C(=O)N2CCN3C(=O)c4ccccc4C23c2ccccc2)cc1` (centres undefined)?
MCF10A rerep: inactive; KB-V1 MDR tox: inactive; KCNH2 3.1 block: inactive; hERG WT inh: inactive; KB-3-1 cytotox: inactive; SW480 rereplic: inactive

What do the screens show for `Cc1cccn2c(=O)c(C=O)c(N3CCN(C)CC3)nc12`?
MCF10A rerep: inactive; KB-V1 MDR tox: inactive; KCNH2 3.1 block: inactive; hERG WT inh: inactive; KB-3-1 cytotox: inactive; SW480 rereplic: inactive

What do the screens show for `Cc1ccc(NC(=O)c2ncn(CCCN(CCCn3cnc(C(=O)Nc4ccc(C)c(C)c4)n3)Cc3ccc4[nH]ccc4c3)n2)cc1C`?
MCF10A rerep: inconclusive; KB-V1 MDR tox: inactive; KCNH2 3.1 block: -77; hERG WT inh: -91; KB-3-1 cytotox: inactive; SW480 rereplic: inconclusive

How did CCOC(=O)[C@H]1[C@H]2COc3ccc(C)cc3[C@@H]2N2C(=O)CN(CC3CCCO3)C(=O)[C@@]12C (some centres undefined) do in these assays?
MCF10A rerep: inactive; KB-V1 MDR tox: inactive; KCNH2 3.1 block: inactive; hERG WT inh: inactive; KB-3-1 cytotox: inactive; SW480 rereplic: inactive

What do the screens show for `C=CCn1c(C)cc(C(=O)CSc2nnc(NC(C)C)s2)c1C`?
MCF10A rerep: inconclusive; KB-V1 MDR tox: inconclusive; KCNH2 3.1 block: inactive; hERG WT inh: inactive; KB-3-1 cytotox: inconclusive; SW480 rereplic: inactive[9.22 µM]

What do the screens show for `COC(=O)c1ccc(/C=N/Nc2nc(C)c(C)s2)cc1`?
MCF10A rerep: 23µM; KB-V1 MDR tox: inactive; KCNH2 3.1 block: inactive; hERG WT inh: inconclusive; KB-3-1 cytotox: inactive; SW480 rereplic: inconclusive

Results for COc1ccc(N2CCN(C3CCCN(C(=O)CCN4CCCCO4)C3)CC2)cc1 (centres undefined) ?
MCF10A rerep: inactive; KB-V1 MDR tox: inactive; KCNH2 3.1 block: inactive; hERG WT inh: inactive; KB-3-1 cytotox: inactive; SW480 rereplic: inactive

What do the screens show for `COc1ccc(CCNc2cc(C)nc3c(-c4ccccc4)c(C)nn23)cc1OC`?
MCF10A rerep: inactive; KB-V1 MDR tox: 8.2µM; KCNH2 3.1 block: inactive; hERG WT inh: inactive; KB-3-1 cytotox: inactive; SW480 rereplic: inactive

What do the screens show for `S=P(N1CC1)(N1CC1)N1CC1`?
MCF10A rerep: inconclusive; KB-V1 MDR tox: inactive; KCNH2 3.1 block: inactive; hERG WT inh: inactive; KB-3-1 cytotox: inactive; SW480 rereplic: 2.1µM

How did COc1ccc(-c2csc(NC(=O)c3ccccc3NS(=O)(=O)c3ccc(F)c(F)c3)n2)cc1 do in these assays?
MCF10A rerep: 13µM; KB-V1 MDR tox: 4.1µM; KCNH2 3.1 block: inactive; hERG WT inh: inactive; KB-3-1 cytotox: 5.2µM; SW480 rereplic: inconclusive

Results for O=C(C[n+]1cc(Br)cc2ccccc21)c1ccc(O)c(O)c1 ?
KB-V1 MDR tox: inactive; KB-3-1 cytotox: inconclusive

Results for COc1ccccc1OCc1ccc(C(=O)N2N=C(C(F)F)CC2(O)C(F)F)o1 (centres undefined) ?
MCF10A rerep: inconclusive; KB-V1 MDR tox: 16µM; KCNH2 3.1 block: inactive; hERG WT inh: inactive; KB-3-1 cytotox: inactive; SW480 rereplic: inactive

What do the screens show for `Cn1nnnc1Sc1ncnc2scc(-c3ccc(C#N)cc3)c12`?
MCF10A rerep: inconclusive; KB-V1 MDR tox: inconclusive; KB-3-1 cytotox: inconclusive; SW480 rereplic: inactive

How did Cc1ccc(NC(=S)Nc2ccc(C(C)C)cc2)cc1S(=O)(=O)N1CCCCCC1 do in these assays?
MCF10A rerep: inconclusive; KB-V1 MDR tox: 14.6µM; KCNH2 3.1 block: inactive; hERG WT inh: inactive; KB-3-1 cytotox: inactive; SW480 rereplic: inconclusive

What do the screens show for `Cc1onc(-c2c(F)cccc2Cl)c1C(=O)NC1CCCCCC1`?
MCF10A rerep: inconclusive; KB-V1 MDR tox: inactive; KCNH2 3.1 block: inactive; hERG WT inh: inactive; KB-3-1 cytotox: inactive; SW480 rereplic: inactive

What do the screens show for `O=C(CN(Cc1ccccc1)S(=O)(=O)c1ccccc1)N/N=C/c1ccccc1[N+](=O)[O-]`?
MCF10A rerep: inactive; KB-V1 MDR tox: 23µM; KCNH2 3.1 block: inactive; hERG WT inh: inactive; KB-3-1 cytotox: inactive; SW480 rereplic: inactive

What do the screens show for `Cc1ccc(N2C(=O)C3CCC(C)(C2=O)C3(C)C)cc1C` (centres undefined)?
MCF10A rerep: inactive; KB-V1 MDR tox: inactive; KCNH2 3.1 block: inactive; hERG WT inh: inactive; KB-3-1 cytotox: inconclusive; SW480 rereplic: inactive

How did CC(C)CC(N)c1csc(NC(=O)NCCc2ccccc2)n1 (centres undefined) do in these assays?
KB-V1 MDR tox: inactive; KB-3-1 cytotox: inactive

How did CCN(CC)c1cc(C)c2cc(NC(=O)/C=C/c3ccccc3Cl)ccc2n1 do in these assays?
KB-V1 MDR tox: inactive; KB-3-1 cytotox: 13µM

Results for CC(C)Cc1ccc(CN2CCCC(NC(=O)c3cnc4ccccn4c3=O)C2)cc1 (centres undefined) ?
MCF10A rerep: inconclusive; KB-V1 MDR tox: inconclusive; KCNH2 3.1 block: inconclusive; hERG WT inh: inactive; KB-3-1 cytotox: 16µM; SW480 rereplic: inconclusive

Results for O=C(CN1CCN(c2ccc(O)cc2)CC1)Nc1cc([N+](=O)[O-])ccc1Cl ?
MCF10A rerep: inactive; KB-V1 MDR tox: 8.2µM; KCNH2 3.1 block: inactive; hERG WT inh: inactive; KB-3-1 cytotox: inactive; SW480 rereplic: inactive

What do the screens show for `CC(=O)c1cnc2c(-c3ccccc3)cnn2c1C`?
MCF10A rerep: inactive; KB-V1 MDR tox: 20.6µM; KCNH2 3.1 block: inactive; hERG WT inh: inactive; KB-3-1 cytotox: inconclusive; SW480 rereplic: inactive

How did COc1ccc([C@@H]2C[C@H]3CN(c4ccccc4)C(=O)[C@]34CCCN24)c(OC)c1OC do in these assays?
MCF10A rerep: inactive; KB-V1 MDR tox: inactive; KCNH2 3.1 block: inactive; hERG WT inh: inactive; KB-3-1 cytotox: inactive; SW480 rereplic: inactive

What do the screens show for `Nn1c(SCC(=O)NCC2CCCO2)nnc1-c1cc(Cl)ccc1Cl` (centres undefined)?
MCF10A rerep: inactive; KB-V1 MDR tox: inactive; KCNH2 3.1 block: inactive; hERG WT inh: inactive; KB-3-1 cytotox: inactive; SW480 rereplic: inactive

Results for O=C(Nc1ccccc1)OCCOc1ccc(Br)cc1 ?
MCF10A rerep: 18µM; KB-V1 MDR tox: inactive; KCNH2 3.1 block: inactive; hERG WT inh: inactive; KB-3-1 cytotox: inactive; SW480 rereplic: inactive

Screens (PubChem BioAssay)
